# PubChem BioAssay AID686978 (National Center for Advancing Translational Sciences (NCATS), 2013)
# Hit rate of the full screen: of about 420,000 compounds, about 64,000 (15%) were called active. Another 27% or so got no clear call; they are omitted. Not all results are given here. Unmarked numbers belong to inactive results. The call rests on the fitted dose curve; in most records, active means well fitted inhibition curve with a large enough effect; inconclusive means small, poorly fitted or top-dose-only effect; inactive means flat fitted curve, though single readings scatter.
# Test: qHTS for Inhibitors of human tyrosyl-DNA phosphodiesterase 1 (TDP1): qHTS in cells in absence of CPT; further: nearly all actives have a fitted effect of over 55% in size
# Conditions: DT40 Tdp1-/- hTDP1 cells, no CPT, ATP luminescence, 48 h; activity change, negative = growth inhibition: at 46.2 µM (top of the series)
# Summary of the method: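 DT40 Tdp1-/-;hTDP1 cells, no CPT (DMSO vehicle only), 400 cells/well; compounds pin-transferred; ≥48 hr, 37 °C; CellTiter-Glo 30 min RT dark, luminescence read.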
# On the % scale 0 is the no-effect control and ±100 the full control effect; potency means the concentration at half of the fitted maximal effect.
Compound,"activity change, negative = growth inhibition",Potency
COc1cccc(OCc2cc(C(=O)N3CCN(C(=O)c4ccco4)CC3)no2)c1,-24.7%,
CCCCN1C(=O)c2[nH]nc(-c3ccccc3O)c2C1c1cccc(OCc2ccccc2)c1 (centres undefined),,18.4 µM (active)
COc1cccc(CNC(=O)C2CCCN(S(=O)(=O)N3CC(C)CC(C)C3)C2)c1 (centres undefined),-6.42%,
O=C(CSc1ccc(C(F)(F)F)cc1[N+](=O)[O-])NCCOc1ccccc1,-16.7%,
COc1ccccc1/C=C/C1=NC(=C\N(C)C)/C(=O)O1,,20.6 µM (active)
O=C(OCC(=O)N1CCOCC1)c1ccc(N2CCOCC2)c([N+](=O)[O-])c1,-2.15%,
Clc1ccc(-c2cc(C3CCNCC3)[nH]n2)c(Cl)c1,,20.6 µM (active)
COc1ccccc1CCNC(=O)CSc1nnc2ccc(-c3cccnc3)nn12,9.51%,
COc1ccc(C)cc1NC(=O)CCS(=O)(=O)c1cccc2nonc12,-7.48%,
Cc1ccc(Oc2cc(NC(=O)CCCn3nc(C)c([N+](=O)[O-])c3C)cc([N+](=O)[O-])c2)cc1,,18.4 µM (active)
Cc1cc(C)cc(NC(=O)COc2coc(CN3CCN(c4ccccc4)CC3)cc2=O)c1,-32.4%,
COc1cc(C(=O)N2CCN(C)CC2)cc(OC)c1OC,9.62%,
CC(=O)Nc1ccc(S(=O)(=O)Nc2cc(C)cn(Cc3ccc(C)cc3)c2=O)cc1,,11.6 µM (active)
CCOc1cc(NC(=O)c2ccco2)c(OCC)cc1NC(=O)COc1ccccc1,,4.61 µM (active)
COc1ccc(CCNC(=O)COC(=O)Cc2ccccc2F)cc1,-10.9%,
CC(=O)c1c(C)n(-c2ccc(C)cc2)c2ccc(O)cc12,-15.7%,
CCc1ccc(C(=O)OCC(=O)Nc2cccc(S(=O)(=O)NC3=NCCCCC3)c2)cc1,-16.1%,
COc1ccc(/C=N/Nc2nc(-c3ccc(C)cc3)c(C#N)c(=O)[nH]2)cc1,-13.2%,
CCOc1ncccc1C(=O)NCCc1ccc(OC)cc1,,20.6 µM (active)
CCN1CCC(=NNC(=O)c2ccc(C)c([N+](=O)[O-])c2)CC1,-6.49%,
CSCCC(NC(=O)c1ccco1)C(=O)NCCc1ccc(F)cc1 (centres undefined),7.74%,
COC(=O)C1=C(C)NC(=O)NC1/C=C/c1ccccc1 (centres undefined),1.29%,
Cc1ccccc1Nc1nn2c(=O)c3ccc(C(=O)NCCc4ccc(Cl)cc4)cc3nc2s1,,14.6 µM (active)

Compound,"activity change, negative = growth inhibition",Potency
Cc1cccc(C(=O)N2CCN(S(=O)(=O)N3CCCCC3)CC2)c1,-33%,
CCOC(=O)[C@]12CCC=C1N(Cc1ccccc1)C(=O)[C@H](CC(=O)N1CCCC1)C2,-25.7%,
Cc1nnc(SCC(=O)N2CCc3ccccc32)n1-c1ccccc1,-15.9%,
CCOc1ccc(NC(=O)CN(C)C(=O)Cn2c(=O)cnc3ccccc32)cc1OCC,-27.1%,
CCOC(=O)c1c(NC(=O)/C=C/c2ccc(OC)cc2)sc2c1CCC(C)C2 (centres undefined),-5.43%,
COC(=O)c1[nH]c2cccc(C)c2c1NC(=O)CN1CCCc2ccccc21,,20.6 µM (active)
CCS(=O)(=O)c1ccc(O)c(NC(=O)COc2ccc(Cl)cc2)c1,-25.9%,
COc1ccccc1C(=O)N1C(CC(=O)Nc2ccccc2C)C(=O)NC2CCCCC21 (centres undefined),8.38%,
Cc1ccc(Cl)cc1-c1ccc(/C=N/n2cnnc2)o1,-2.4%,
O=C(CNC(=O)c1cc(=O)[nH]c2ccccc12)Nc1ccc(F)c(F)c1,9.3%,
COC(=O)c1c(C(=O)OC)c2n(c1C)CCS2,-16.7%,
CC12CCC(=O)N1C(C(=O)Nc1ccc(F)c(F)c1F)CS2 (centres undefined),-2.89%,
COc1ccccc1N(CC(=O)NC1CCCC1)C(=O)C1(C)CC(=O)N=C2C=CC(C)=CN21 (centres undefined),-26.7%,
O=C1C=CC(=O)N1c1ccc(N2CCCCC2)cc1,,1.16 µM (active)
COc1cccc(NC(=O)COc2cc(C)cc3oc(=O)cc(C)c23)c1,10.1%,
O=C(Cc1ccccc1)n1nc(-c2ccccc2)nc1NCc1ccco1,-20.2%,
CCOc1ccc(CN2CCCN(C)CC2)cc1,-0.758%,
COc1ccc(CCNC(=O)CCC(=O)NC2CCCCC2)cc1OC,-5.05%,
CCCCCCn1cc(C(=O)O)c(=O)c2cc(F)c(N3CCCCC3)cc21,1.32%,
Cc1ccc(S(=O)(=O)NCCC(=O)Nc2ccc(C)c(Cl)c2)cc1C,-5.78%,
Fc1cccc2ncnc(OCc3ccccc3)c12,0.0434%,
CN(C)C(=O)Cn1c(=O)n(S(=O)(=O)c2ccccc2)c2ccccc21,1.81%,
CN(C)S(=O)(=O)c1ccc(C(=O)NCCN=C2NS(=O)(=O)c3ccccc32)cc1,4.5%,

Compound,"activity change, negative = growth inhibition",Potency
Cc1ccc(C(=O)O)cc1-c1ccc(/C=C2\SC(=O)N(CC(=O)Nc3ccc4c(c3)OCO4)C2=O)o1,-0.216%,
CC(C)Nc1ncnc2c1nnn2Cc1ccccc1,-22.2%,
CCN1CCN(C(=O)N(Cc2ccc(Cl)cc2)S(=O)(=O)c2ccc(C)cc2)CC1,-1.21%,
COC(=O)c1nc(NC(=O)c2ccccc2)n[nH]1,-12.7%,
CC(=O)NC(=O)c1ccccc1O,-3.97%,
Cc1ccc(C)c(NC(=O)COC(=O)CSc2ccccc2)c1,-10.1%,
Cc1c(C(=O)NCCN(C)C)oc2ccc(S(=O)(=O)N3CCCC3)cc12,-8.67%,
NNC(=O)C1CC(O)CN1S(=O)(=O)c1ccc(Cl)cc1 (centres undefined),11.9%,
Cc1ccc(-c2noc(CCC(N)=O)n2)cc1,-15.8%,
COc1ccccc1NC(=O)C(CC(=O)O)Cc1cc(C)cc(C)c1 (centres undefined),3.58%,
Cc1nn(CCOc2ccccc2)c(=O)n1-c1ccccc1F,3.28%,
COc1cccc(/C=N/Nc2ncc(C(F)(F)F)cc2Cl)c1O,,4.11 µM (active)
Cc1cccc(NC(=O)c2cc(N3C(=O)CCC3=O)ccc2Cl)n1,-0.716%,
CCC(C)NCC(=O)Nc1ccc([N+](=O)[O-])cc1C(=O)Nc1ccccc1F (centres undefined),-23%,
COc1cc(C(=O)OCCCN2CCOCC2)cc(OC)c1OC,11.1%,
Cc1cc(Cl)ccc1C(=O)C1CCCN(C(=O)c2ccc3c(c2)OCO3)C1 (centres undefined),,8.2 µM (active)
COc1ccc(/C=N/NC(=O)c2cc(-c3cccc(C)c3)nc3ccccc23)cc1O,,2.31 µM (active)
Cc1cc(C(=O)NNS(=O)(=O)c2ccccc2C(F)(F)F)nn1C(C)(C)C,-11.6%,
CC(C)(C)c1nnc(N/N=C/c2ccc(O)cc2)n(N)c1=O,-21.3%,
COC(C[C@@H](O)C[C@@H](O)[C@H](C)OCc1ccccc1)OC,-4.64%,
CN(C(=O)COC(=O)CCCc1c[nH]c2ccccc12)c1c(N)n(Cc2ccccc2)c(=O)[nH]c1=O,16.9%,
Cc1ccc(-n2c(SCC(=O)NCCC3=CCCCC3)nc3n[nH]c(C)c3c2=N)cc1Cl,,3.26 µM (active)
CCOC(=O)[C@@H]1[C@H]2COc3cc(OC)ccc3[C@@H]2N2C(=O)N(c3cccc(C)c3)C(=O)[C@@]12C,-25.7%,
